Assay outcomes (PubChem BioAssay)
NPC1 promoter act = activators of NPC1 promoter; Huh7 NPC1 promoter luciferase reporter, 24 h; Potency, µM (titrated, usually from 9.22 µM), for inactives: top-dose activation, usual class: activators; hit rate 2.4% among 320,000; AID 485313; also: % of control where 0% means no effect; nearly all actives have a fitted effect of over 60% in size
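NPC1 promoter–luciferase Huh7 cells; 24 h compound; luminescence.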
SMN2 splice up = increases expression of the SMN2 splice variant | AID 1458 | hit rate 2.8% among 210,000 | Potency, µM (series often up to 46.1 µM), inactives show at the highest dose activity change, positive = activation, actives largely listed as activators | HEK293 SMN2-luciferase splicing reporter, luminescence, 30-36 h; also: % of control where 0% means no effect; nearly all actives have a fitted effect of over 55% in size
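qHTS luciferase splicing reporter: luminescence rises when SMN2 exon 7 is included in transfected HEK293 cells. Compound exposure lasted 30-36 h at 37C, with 4.5 mM final sodium butyrate as control, followed by a ONE-Glo read.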
p53 reactivation = re-activators of mutant p53; H1299 p53-A138V BP100-luciferase reporter, luminescence, 24 h; Potency, µM (highest dose often 92.2 µM), for inactives: at the highest dose activity change, positive = activation, hits mostly activators; hit rate 0.063% among 320,000; AID 504706; also: % of control where 0% means no effect; nearly all actives have a fitted effect of over 45% in size
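H1299 (p53-null), stable ts p53-A138V + BP100-Luc; 1000 cells/well, Opti-MEM/10% FBS; cpd 4 pt, 1:5; 24 h, 37 deg C, 5% CO2; detection reagent 10 min RT; luminescence.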
ELG1 genotox = induces genotoxicity in HEK293T cells with luciferase-tagged ELG1. HEK293T ELG1-luciferase reporter, luminescence, 16 h. Potency, µM (top dose mostly 46 µM), for inactives: at the top dose activity change, positive = activation, hits mostly activators. hit rate 1.3% among 330,000; also: % of control where 0% means no effect; nearly all actives have a fitted effect of over 60% in size
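Step 1: seed 2,000 HEK293T ELG1-luciferase cells per well. Step 2: add compound or DMSO, incubate 16 hr at 37 °C. Step 3: ONE-Glo, 30 min at room temperature, read luminescence.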
Rab9 promoter act = activates the Rab9 promoter; Huh7 Rab9 promoter-luciferase reporter, luminescence, 24 h; Potency, µM (doses to about 9.22 µM), inactives show top-dose activation, negative = inhibition, hits mostly activators; AID 485297; hit rate 2.8% among 320,000; also: % of control where 0% means no effect; nearly all actives have a fitted effect of over 60% in size
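Promoter activation is measured as luciferase luminescence in Huh7 cells stably transfected with a Rab9 promoter–luciferase construct, following 24 h compound exposure at 37 °C and 10 min reagent incubation at ambient temperature.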
FLuc modulator = counter-screen for miR-21 project: firefly luciferase inhibitors or activators. purified FLuc, Km substrates, luminescence inhibition. Potency, µM (titrated, usually from 57.5 µM), without a hit: top-dose activity change, negative = inhibition, usual class: inhibitors. AID 588342. hit rate 6.9% among 360,000;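 also: plate controls were vehicle for no effect and reference inhibitor for full effect; nearly all actives have a fitted effect of over 55% in size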
Target sequence (P08659 whole entry, looked up): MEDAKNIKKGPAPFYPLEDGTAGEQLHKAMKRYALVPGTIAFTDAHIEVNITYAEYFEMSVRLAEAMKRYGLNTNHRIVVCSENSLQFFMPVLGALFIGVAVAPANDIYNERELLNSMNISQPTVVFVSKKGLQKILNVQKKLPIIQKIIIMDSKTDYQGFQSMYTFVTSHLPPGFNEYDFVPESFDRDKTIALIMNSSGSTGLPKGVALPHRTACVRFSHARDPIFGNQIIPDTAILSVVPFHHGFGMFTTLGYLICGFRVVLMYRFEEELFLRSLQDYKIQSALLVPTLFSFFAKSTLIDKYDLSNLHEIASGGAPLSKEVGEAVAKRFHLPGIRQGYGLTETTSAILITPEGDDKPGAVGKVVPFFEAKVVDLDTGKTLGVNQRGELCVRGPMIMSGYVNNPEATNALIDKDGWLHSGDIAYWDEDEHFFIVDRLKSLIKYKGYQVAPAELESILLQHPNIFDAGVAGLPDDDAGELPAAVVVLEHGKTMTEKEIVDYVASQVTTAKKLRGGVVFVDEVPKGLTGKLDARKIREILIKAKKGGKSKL
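Purified P. pyralis luciferase, 10 nM final, with Km-level 10 uM D-luciferin and 10 uM ATP in 50 mM Tris acetate pH 7.5, 10 mM Mg acetate, 0.01% Tween-20, 0.05% BSA; 6-point qHTS titration about 60 µM downward; luminescence read.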
Numbers without * were called inactive; ? = inconclusive; . = no result given; [ ] = remark or other dose. In the library only some 7.3% were active in any assay of this set; here they are far more common. Calls follow the shape of the dose curve; as a rule, active = well fitted curve in the direction sought with a large enough effect; inconclusive = small, poorly fitted or top-dose-only effect, or another doubt; inactive = no such curve, though single readings can be large; an effect the other way counts as inactive or inconclusive. Potency is read from the fitted curve at half-maximal effect.

SMILES	NPC1 promoter act	SMN2 splice up	p53 reactivation	ELG1 genotox	Rab9 promoter act	FLuc modulator
COc1ccc(Cn2c(SCc3ccc(C(=O)NC4CCCCC4)cc3)nc3cccnc32)cc1	.	.	.	.	.	-1.9%
COc1ccc2c(c1)C(=O)[C@H](OC(=O)NCc1ccco1)[C@@H](c1ccc(OC)c(Br)c1)O2	.	2.6%	.	.	.	.
O=C(/C=C/c1ccco1)Nc1ccc2c(c1)OCO2	1.78µM*	10µM*	-1.1%	?	0.794µM*	6.01µM*
Cc1cc2nc(CS)[nH]c2cc1C	7.7%	.	17.5%	4.2%	12.0%	4.78µM*
O=C(COC(=O)c1ccc(F)cc1F)c1ccc[nH]1	1.3%	.	2.5%	2.9%	-2.5%	19µM*
NC1=C(O)C(=O)[C@H](c2c[nH]c3ccc(OCc4ccccc4)cc23)O1	.	-5.8%[9.22 µM]	.	.	.	.
O=C(CSc1nnc(-c2ccccc2)o1)Oc1ccc(Br)cc1	-2.3%	5.3%	0.9%	-6.1%	12.2%	3.0%
CCOc1ccc(-c2ncnn2-c2sc3c(c2C#N)CCCCC3)cc1	.	-16.1%	.	.	.	?
O=c1oc(CCCO)cc2ccc(/C=C/c3cccc([N+](=O)[O-])c3)cc12	3.98µM*	.	11.0%	4.11µM*	-6.3%	?
Cc1cccc(-c2nc3nc(C)cc(NC(C)c4ccccc4)n3n2)c1 (configuration not stated)	.	.	.	.	.	16.9µM*
CC(=O)Nc1ccc(Nc2nc3ccc(Cl)cc3n3cnnc23)cc1	.	-6.7%	.	.	.	-0.6%
O=C(Nc1ccc(NC(=O)C2CC2)nc1)c1cccs1	21.5%	11.3%	?	?	4.0%	?
COc1cccc(NC(=O)COc2ccc3c(c2)CCC3)c1	4.8%	-1.2%	7.3%	16.8%	0.9%	15.1µM*
COc1ccc(/C=N/NC(=O)c2ccc[nH]2)cc1	2.51µM*	.	?	8.2µM*	1.58µM*	5.36µM*
Cc1cc2nc(-c3ccc(SCC(=O)Nc4ccc(S(=O)(=O)N5CCCC5)cc4)nc3)[nH]c2cc1C	2.51µM*	12.6µM*	-5.8%	?	2µM*	0.301µM*
CCCN(CCC)CCCNC(=O)c1cn(-c2ccc(OC)cc2)c(=O)c2ccccc12	-3.2%	.	-0.6%	0.1%	-0.7%	2.2%
COc1ccc(/C=C/C(=O)c2ccc3c(c2)OCO3)c(OC)c1	3.16µM*	15.8µM*	?	5.8µM*	2.82µM*	2.13µM*
CCCCn1c(N)c(N(CCOC)C(=O)CSc2n[nH]c(-c3ccc(C)cc3)n2)c(=O)[nH]c1=O	-4.0%	.	-3.4%	1.9%	-2.2%	2.7%
Cc1ccc2c(c1)sc1nc(=O)n(-c3ccccc3)c(=O)n12	0.562µM*	.	25.9%	?	0.316µM*	?
O=C1C(=Cc2ccco2)C(=O)c2ccccc21	7.7%	7.9%	4.1%	2.3%	1.4%	13.5µM*
CCC(=O)N1CCc2cc(S(=O)(=O)NC(CC(C)C)C(=O)NCc3cccc(OC)c3)ccc21 (configuration not stated)	.	-1.7%	.	.	.	-8.2%
O=c1[nH]c(CSc2ccccn2)nc2c1cnn2-c1ccccc1	16.8%	-4.5%	7.7%	2.2%	16.0%	?
CC(=O)c1ccc(OCc2cc(C(=O)N(C)Cc3ccccn3)no2)cc1	?	.	23.3%	?	?	15.1µM*
CC(=O)Oc1cc(OC(C)=O)c2c(c1)OC(c1ccc(OC(C)=O)c(OC(C)=O)c1)C(OC(C)=O)C2 (configuration not stated)	.	-3.9%	.	.	.	.
O=C(/C=C/c1ccc(Cl)c(Cl)c1)N1CCc2ccccc21	3.16µM*	7.08µM*	?	?	2.82µM*	?
SMILES	NPC1 promoter act	SMN2 splice up	p53 reactivation	ELG1 genotox	Rab9 promoter act	FLuc modulator
Cc1cc(NC(=O)CCC(=O)NNC(=O)c2ccc(C(C)(C)C)cc2)no1	3.9%	5.0%	29.7%	7.8%	10.9%	2.39µM*
Cc1ccc(CNC(=O)c2cc(-c3ccc(C)c(C)c3)nc3ccccc23)cc1	.	.	.	.	.	-17.8%
O=C(Nc1cccc(Br)c1)c1ccc(OC2CSC2)cc1	?	73.8%	26.2%	3.26µM*	2.24µM*	2.69µM*
CCOC(=O)c1c(-c2ccc(Br)cc2)csc1NC(=O)c1ccccc1F	.	-21.6%	.	.	.	-1.6%
CN(C)c1ccc(/C=N/NC(=O)c2sccc2-n2cccc2)cc1	?	19.7%	23.7%	-1.2%	3.98µM*	?
C[C@@H]1COC(=O)[C@@H](Cc2ccc(F)cc2)C/C=C\C[C@H](CC(=O)N(CCO)Cc2ccccc2)C(=O)N1	.	.	0.7%	-4.3%	.	.
O=C(CCN1C(=O)/C(=C\C=C\c2ccccc2)SC1=S)Nc1ccc(C(=O)O)cc1	?	.	6.2%	?	29.2%	0.953µM*
COc1ccc(-n2nc(C(=O)NCC(=O)NC(C)C)c3ccccc3c2=O)cc1Cl	-1.8%	.	-3.8%	-5.8%	3.1%	-3.5%
O=C(N/N=C/c1ccoc1)c1ccccc1	15.9%	.	7.1%	?	3.1%	26.9µM*
CC(c1ccccc1)c1nnc(NC(=O)Nc2ccccc2F)s1 (configuration not stated)	?	.	19.6%	3.9%	7.2%	?
O=C(CCc1ccccc1)NCCC1=CCCCC1	1.6%	5.9%	?	12.8%	3.1%	?
N#CCCn1c(=O)c(CCc2ccccc2)nc2cnc(Oc3cccc(Cl)c3)nc21	.	-35.3%	.	.	.	.
CNC(=O)/C(C#N)=C/c1ccc(-c2nc3ccccc3s2)o1	2.82µM*	.	12.5%	?	1.41µM*	?
COc1ccc(C(=O)Nc2ccc3c(c2)OCCO3)cc1Br	1µM*	.	.	?	1.26µM*	1.51µM*
CCc1ccc(-n2nc(C)c3c(C(=O)Nc4cccc(C(F)(F)F)c4)cc(C)nc32)cc1	.	.	.	.	.	4.5%
